Screening data as filed in PubChem.
pPAFAH inh: pPAFAH (human) enzyme inhibition. inhibition, % at 3.39 µM. 330,000 compounds, 1.5% hits. Q13093. recombinant pPAFAH, FP-rhodamine probe fluorescence polarization;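 active means inhibition above the mean inhibition across the screen plus 3 SD, cut at about 25% in these data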;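 further: inhibitors block binding of the rhodamine activity-based probe so polarization drops; 0% = enzyme with DMSO and 100% = wells lacking pPAFAH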
Target sequence (Q13093 whole entry, looked up): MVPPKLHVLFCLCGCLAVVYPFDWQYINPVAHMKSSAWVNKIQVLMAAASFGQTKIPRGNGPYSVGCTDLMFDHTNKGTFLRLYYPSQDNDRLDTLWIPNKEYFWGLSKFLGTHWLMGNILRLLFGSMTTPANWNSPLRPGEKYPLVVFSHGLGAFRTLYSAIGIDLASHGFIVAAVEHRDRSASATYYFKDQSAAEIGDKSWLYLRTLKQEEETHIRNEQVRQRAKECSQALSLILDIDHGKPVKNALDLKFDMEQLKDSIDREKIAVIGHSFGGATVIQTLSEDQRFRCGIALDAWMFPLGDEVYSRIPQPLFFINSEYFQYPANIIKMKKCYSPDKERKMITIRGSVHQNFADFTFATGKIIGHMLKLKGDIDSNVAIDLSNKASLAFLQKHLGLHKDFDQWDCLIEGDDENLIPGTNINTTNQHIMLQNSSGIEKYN
PAFAH1B2 FP inh: inhibitors of human PAFAH1B2; recombinant PAFAH1B2, FP-rhodamine activity probe, fluorescence polarization; 340,000 compounds, 1.2% hits; inhibition, % at 3.39 µM; AID 492953;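 active means inhibition above the mean of all tested compounds plus 3 SD, cut at about 24% in these data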;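 further: 0% = enzyme with DMSO and 100% = wells lacking PAFAH1B2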
PKA-R2B activ: PKA-R2B complex activation; AID 504700; activation, % at 11.4 µM; P22694+P31323; PKA-R2B holoenzyme dissociation, Cy5-IP20 fluorescence polarization; R2B truncated from residue 108, S112A mutant; 0% DMSO only, 100% 113 µM cGMP; 340,000 compounds, 0.079% hits;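 active means activation above a cutoff set at the mean over all compounds plus 3 SD, cut at about 18% in these data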;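 further: higher means more holoenzyme dissociation and a rise in polarization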
PAFAH2 FP inh: PAFAH2 (human) inhibition | 340,000 compounds, 0.99% hits | Q99487 | recombinant PAFAH2, FP-rhodamine activity probe, fluorescence polarization | inhibition, % at 3.39 µM;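 active means inhibition above the mean over all tested compounds plus 3 SD, cut at about 30% in these data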;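 further: inhibitors block probe labeling of enzyme so polarization drops; 0% = enzyme with DMSO and 100% = wells lacking PAFAH2 protein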
PAFAH1B3 inh: blocks human PAF acetylhydrolase 1B catalytic subunit 3. 340,000 compounds, 0.28% hits. recombinant PAFAH1B3, FP-rhodamine probe, fluorescence polarization. AID 492972. Q15102. inhibition, % at 3.39 µM;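 active means inhibition above the screen-wide average of all tested compounds plus 3 SD, cut at about 25% in these data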;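 further: 0% = enzyme with DMSO only and 100% = wells lacking PAFAH1B3 protein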
PKA-R1A activ: activators of PKA-R1A complex. activation, % at 11.4 µM. P00514+P68181. 340,000 compounds, 0.083% hits. PKA-R1A dissociation, Cy5-IP20 fluorescence polarization; scaled: DMSO 0%, 113 µM cGMP 100%. AID 504707;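 active means percent activation above the mean of all tested compounds plus 3 SD, cut at about 19% in these data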;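 further: higher means more PKAc released from R1A so a rise in polarization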
pPAFAH confirm: pPAFAH (human) inhibition, confirmed | AID 463230 | inhibition, % at 3.39 µM | 2,300 compounds, 72% hits | recombinant pPAFAH, FP-Rh probe fluorescence polarization | shares compounds with pPAFAH inh;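 active means mean inhibition of the triplicate above the hit cutoff set for the earlier primary screen, cut at about 25% in these data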;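 further: 0% = enzyme with DMSO and 100% = wells lacking pPAFAH enzyme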
Numbers without * were called inactive; / = no result shown. Compounds with a hit are over-represented: about 2.6% of the library has one in this group of screens.

SMILES	pPAFAH inh	PAFAH1B2 FP inh	PKA-R2B activ	PAFAH2 FP inh	PAFAH1B3 inh	PKA-R1A activ	others
CCOC(=O)C1=C(C)NC2=C(C(=O)c3ccccc32)C1c1ccc(O)cc1 (configuration not stated)	32*	6	-8	16	13	1
CCN(CC)S(=O)(=O)c1cccc(C(=O)N/N=C/c2cccc(O)c2O)c1	41*	0	7	12	4	-8	pPAFAH confirm=29*
O=C(CSc1nc2nn(-c3ccccc3)c(=O)c-2c2n1CCCCC2)c1ccc(O)c(O)c1	71*	9	-3	85*	29*	-9	pPAFAH confirm=86*
O=C1Nc2cc(C(=O)N3CCN(c4ccccc4F)CC3)ccc2NC1CSCc1ccccc1F (configuration not stated)	13	/	/	/	/	/
Cn1c2ccccc2c(=O)c2ccc(NCCc3cccs3)cc21	38*	12	-6	21	10	-7	pPAFAH confirm=16
Cc1ccc(N=Nc2ccc(O)c3ncccc23)cc1	35*	5	-5	-12	1	-6	pPAFAH confirm=23
CC(=O)c1ccc(NC(=O)c2ccc3nc(-c4ccco4)c(-c4ccco4)nc3c2)cc1	62*	6	2	15	23	-1	pPAFAH confirm=50*
CN(Cc1ccccc1)C(=O)c1ccc(NC(=O)Cc2ccc(NC(=O)C3CCN(S(=O)(=O)c4cccc([N+](=O)[O-])c4)CC3)cc2)cc1	/	-7	7	-21	-17	-1
O=C1S/C(=C\c2ccc(O)c([N+](=O)[O-])c2)C(=O)N1Cc1cccc([N+](=O)[O-])c1	21	/	/	/	/	/
CN(C(=O)CSc1nc(O)cc(=O)n1C1CCCC1)c1ccccc1	48*	4	-2	-9	8	0	pPAFAH confirm=8
Nc1c(-c2cccc(Cl)c2)cnn1-c1ccccc1	8	3	-3	2	-3	-4
Cc1ccccc1NS(=O)(=O)c1ccc(OCC(=O)N2CCCC2)cc1	22	-1	-5	-23	-1	-2
COc1ccc(/C=C2/C(=O)N(c3nc4ccccc4s3)N=C2CSc2ccc(Cl)cc2)cc1	51*	-7	-4	-8	4	-2	pPAFAH confirm=18
COc1cccc(=O)c2c(C)n(-c3cc(C)cc(C)c3)c(C)c12	23	7	2	59*	0	-7
O=C(COC(=O)C12CC3CC(CC(Cl)(C3)C1)C2)Nc1ccccc1	5	35*	-7	60*	8	-1
COc1ccc(CCn2c(O)cc3nn(-c4nc5ccccc5s4)c(=O)c-3c2C)cc1	56*	7	9	21	15	6	pPAFAH confirm=44*
O=C1C2ON(c3ccccc3)C(c3ccncc3)C2C(=O)N1c1ccc(Br)cc1 (configuration not stated)	4	3	5	1	7	-7
O=C(O)CCCN1C(=O)/C(=C/C=C/c2ccco2)SC1=S	61*	6	-5	32*	12	-5	pPAFAH confirm=18
OCC[C@H]1C[C@H](O)[C@@H](O)[C@@]2(CCc3ccccc3O2)O1	2	4	4	-9	5	-7
O=C(CCCC(=O)c1ccccc1)NCCc1ccccc1F	6	4	-2	3	11	-6
COc1cccc(NC(=O)Nc2cc(C(=O)NCC3CCCO3)ccc2N2CC3CC(C2)c2cccc(=O)n2C3)c1 (configuration not stated)	62*	1	2	7	10	-15	pPAFAH confirm=61*
O=C(Nc1ccc(F)c(Cl)c1)c1ccccc1NC(=O)C1CCCCC1C(=O)O (configuration not stated)	/	3	3	1	4	1
CC(C)(C)NC(=O)[C@]1(C)CCC[C@@]2(C)C3CC[C@@]4(C)C[C@]3(CCC21)CC4=O (some centres not stated)	4	3	-10	4	1	0
CC(Oc1ccccc1F)C(=O)NNC(=O)CCNC(=O)c1ccccc1Cl (configuration not stated)	54*	4	5	-1	3	7	pPAFAH confirm=-1
CC(=O)Nc1nc(C)c(-c2csc(Nc3cccc(C(C)=O)c3)n2)s1	38*	10	-4	11	11	-3	pPAFAH confirm=37*
SMILES	pPAFAH inh	PAFAH1B2 FP inh	PKA-R2B activ	PAFAH2 FP inh	PAFAH1B3 inh	PKA-R1A activ	others
COCCN(C(=O)COC(=O)c1cc2c(s1)CCC2)c1c(N)n(Cc2ccccc2)c(=O)[nH]c1=O	56*	9	-7	57*	10	-5	pPAFAH confirm=34*
CCN1CCN(C(=O)c2ccc(COc3cccc(Cl)c3)o2)CC1	5	7	1	5	4	1
CC1(NC(=S)NCCCCCCNC(=S)NC2(C)CCS(=O)(=O)C2)CCS(=O)(=O)C1 (configuration not stated)	2	2	-1	4	5	2
CC1Oc2cc3oc4c(O)c(O)ccc4c(=O)c3c(O)c2C1(C)C (configuration not stated)	75*	11	-10	32*	8	-9	pPAFAH confirm=83*
Clc1cccc(-c2ccc(C3Nc4cccc5cccc(c45)N3)o2)c1	39*	25*	11	-9	31*	-6	pPAFAH confirm=38*
CCCCC(=Nc1ccc(N)cc1)C1=C(O)C(C(=O)OC)C(C)(C)CC1=O (configuration not stated)	38*	10	-16	10	14	1	pPAFAH confirm=8
Cc1[nH]n2c(=O)c3c(nc2c1-c1cccc2ccccc12)CCC3	6	-1	-7	10	4	3
CCC(C)(C)n1nnnc1C(c1cc2ccc(OC)cc2[nH]c1=O)N1CCc2ccccc2C1 (configuration not stated)	23	2	0	1	5	1
CCCN(C(=O)CSCc1ccc(C)cc1)c1c(N)n(Cc2ccccc2)c(=O)[nH]c1=O	/	/	-5	/	/	3
O=C(c1cc(O)c(O)c([N+](=O)[O-])c1)c1ccccc1F	59*	14	8	68*	29*	-7	pPAFAH confirm=81*
CCCCCc1ccc(-c2cn(CN3C(=O)c4ccccc4C3=O)nn2)cc1	-1	8	0	11	0	-5
CC1(C)CCC/C(=C\c2ccccc2)C1=O	46*	3	6	2	4	-1	pPAFAH confirm=8
Cc1nc2n[nH]c(N)c2nc1C	/	/	8	/	/	-10
